# Screens deposited in PubChem BioAssay by National Center for Advancing Translational Sciences (NCATS).
# In the library only some 9.9% were active in any assay of this set; here they are far more common.
# KB-V1 MDR tox: KB-V1 MDR subline cytotoxicity. KB-V1 MDR cells viability, CellTiter-Glo, 72 h. Potency, µM (titrated, usually from 46.1 µM), most hits filed as cytotoxic. actives 3.4% (n = 400,000); also: potency is read from the fitted curve at half-maximal effect; % is scaled to controls: 0 for no effect and ±100 for the full control effect; nearly all actives have a fitted effect of over 60% in size
#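 Luminescent ATP read-out (CellTiter-Glo, 10 min) measures survival of drug-selected KB-V1 MDR cells after 72 h, 37 degrees C compound exposure. Medium: phenol-red-free DMEM, 10% FBS. Values from fitted concentration-response curves.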
# KB-3-1 tox: KB-3-1 parental cell cytotoxicity. KB-3-1 viability, CellTiter-Glo ATP luminescence, 72 h. Potency, µM (series often up to 46.1 µM), usual class: cytotoxic. actives 1.4% (n = 400,000); also: potency is read from the fitted curve at half-maximal effect; % is scaled to controls: 0 for no effect and ±100 for the full control effect; nearly all actives have a fitted effect of over 60% in size
#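 Multi-concentration cytotoxicity screen in KB-3-1 cells grown in DMEM lacking phenol red with 10% FBS. After 72 h at 37 °C with compound, ATP-dependent luminescence was recorded.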
# SW480 rereplic: induces DNA re-replication in SW480 colon adenocarcinoma cells. SW480 DNA re-replication, Hoechst DNA content imaging, 48 h. Potency, µM (doses to about 46.1 µM), for the others: at the highest dose re-replication activation, actives largely listed as activators. actives 1.8% (n = 340,000). AID 624297; also: potency is read from the fitted curve at half-maximal effect; % of control where 0% means no effect; nearly all actives have a fitted effect of over 55% in size
#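 Readout is total intensity of Hoechst-stained nuclei, excited at 405 nm and collected at 500-530 nm. Compound treatment lasted 48 hr at 37 C in 5% CO2 before staining.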
# IL-1B inflam inh: inhibitors of inflammasome signaling (IL-1 beta secretion); THP-1 LPS/ATP IL-1B secretion, AlphaLISA, 16 h; active compounds read low; activity change, % at 57.5 µM; actives 4.7% (n = 360,000); AID 743279; in the data active = activity change below about -50%; inconclusive = mostly about -30% to -49%; also: % is scaled to controls: 0 for no effect and ±100 for the full control effect
#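 Secreted IL-1B measured by AlphaLISA bead assay after 16 h compound exposure of THP-1 cells; compounds (final up to 57.5 uM) added 1 h before LPS (250 ng/mL) and ATP (1.25 mM) stimulation; lower signal means less secretion.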
# MCF10A rereplic: induces DNA re-replication in MCF 10a normal breast cells. Potency, µM (top dose mostly 46.1 µM), for inactives: at the top dose activity, positive = re-replication, usual class: activators. MCF 10A DNA re-replication, Hoechst nuclear intensity, 48 h. actives 2.9% (n = 350,000); also: potency is read from the fitted curve at half-maximal effect; % of control where 0% means no effect; nearly all actives have a fitted effect of over 50% in size
# * hit, by the source's call; i = inactive; ? = inconclusive; . = no result shown. Unless noted, calls follow the shape of the dose curve; as a rule, active = well fitted curve in the direction sought with a large enough effect; inconclusive = small, poorly fitted or top-dose-only effect, or another doubt; inactive = no such curve, though single readings can be large; an effect the other way counts as inactive or inconclusive.
SMILES,KB-V1 MDR tox,KB-3-1 tox,SW480 rereplic,IL-1B inflam inh,MCF10A rereplic
CCc1ccc(S(=O)(=O)c2nnn3c2nc(Nc2cccc(C)c2C)c2sccc23)cc1,i,i,.,.,.
O=C(NNC(=O)c1ccccc1O)c1cccc(Br)c1,?,?,?,17.3,5.9%
O=S1(=O)CCOC[C@H](c2ccccc2)N1Cc1ccc(Cl)c(Cl)c1,i,?,.,.,.
CCN1/C(=C/C=C/C=C/C=C/c2sc3ccccc3[n+]2CC)Sc2ccccc21,i,16.4µM*,7.9%,?,?
CCc1nc2c(OCCOc3ccc(F)cc3)cccn2c1N(C=O)Cc1ccccc1,i,i,.,-59.0*,.
O=C(C[n+]1cc(Br)cc2ccccc21)c1ccc(Br)cc1,i,?,-1.0%,-65.7*,?
O=C(CN(c1ccccc1)S(=O)(=O)c1ccccc1)Nc1ccc(F)cc1,i,i,4.3%,-22.7,9.0%
Cc1ccc(NC(=O)c2cc(-c3cccs3)nc3ccccc23)c(C)c1,i,i,.,.,.
CSc1cccc(NC(=O)/C=C/c2ccc(Cl)cc2)c1,14.6µM*,?,-0.4%,-72.3*,16.1%
CCN(CC)CCn1c(NC(=O)c2ccc(C)cc2)nc2ccccc21,?,?,0.6%,44.3,1.9%
O=C(c1ccco1)N1CCN(CCOCCOc2cccc3ccccc23)CC1,?,i,2.2%,7.0,7.2%
CC1CC(C)CN(C(=O)COC(=O)c2cc(S(=O)(=O)N3CCOCC3)ccc2F)C1 (stereo not given),i,i,6.3%,-87.8*,?
Cn1cc(-c2coc3c(C(=O)NCc4cccs4)cccc23)cn1,i,i,.,-8.9,.
CC(Oc1cccc(Cl)c1)C(=O)Nc1ccc(S(=O)(=O)N(C)C2CCN(C)CC2)cc1 (stereo not given),23.1µM*,i,12.9%,-56.9*,?
CC(C)Cn1c(N)c(C(=O)COC(=O)CC23CC4CC(CC(C4)C2)C3)c(=O)n(C)c1=O,?,?,1.9%,?,11.6µM*
CC(=O)/C(C#N)=C1\NC(=O)C(Cc2ccccc2)S1 (stereo not given),13µM*,14.6µM*,?,-0.7,23.7%
CCc1nc2ccc(C(=O)NC(C)(C)C)cn2c1N(CC)Cc1cccc(Br)c1,20.6µM*,?,.,-58.0*,.
CCCC(=O)Nc1cc(C)c2c(=O)oc3ccccc3c2n1,18.4µM*,i,-15.7%,-7.5,9.8%
COc1cccc(/C=N/Nc2nc3ccccc3[nH]2)c1O,?,5.8µM*,?,-54.8*,?
CCCC1=Nc2cc(C(=O)NC3CCCCC3)ccc2Sc2ccc(C)cc21,0.82µM*,0.517µM*,.,.,.
COc1ccc(CCNC(=O)C2CCCN(c3nc(C)cc(C)n3)C2)cc1 (stereo not given),i,i,-13.0%,13.2,4.9%
CCNc1sc(C(=O)c2cccs2)c(N)c1-c1nc2ccccc2s1,i,i,0.82µM*,-2.2,?
CCN(CC)C(=O)C1=C(C)N(Cc2ccc(OC)cc2)C(=O)C(CC(=O)NC(c2ccccc2)c2ccccc2)C1 (stereo not given),?,i,.,?,.
Cc1ccc(C)c(C(=O)CN2C(=O)c3ccccc3C2=O)c1,i,i,-13.1%,-12.2,4.4%
Cc1cccc(N=C2NC(=O)CS2)c1,?,i,-4.6%,-2.1,-5.5%
CCc1ccccc1NC(=O)CSc1ncc2c(n1)-c1ccccc1N(Cc1ccc(C)cc1)S2(=O)=O,i,i,.,.,.
CCC1=Nc2cc(C(=O)NCCN3CCOCC3)ccc2Sc2ccc(C)cc21,i,i,?,9.5,-1.8%
O=C(Nc1cccc(Cl)c1)Nc1ccccc1C(=O)NCc1ccco1,i,i,-0.5%,-52.9*,6.5%
